In all, about 360,000 compounds went through this assay and about 7,500 (2.1%) were called active. About 8% were inconclusive and are not listed. Calls follow the shape of the dose curve; as a rule, active = well fitted cell-killing curve with a large enough effect; inconclusive = small, poorly fitted or top-dose-only effect, or effect the other way, or another doubt; inactive = no such curve, though single readings can be large or run the other way. For the sample, actives were picked, then their nearest neighbours and some compounds at random.
Test: qHTS for induction of synthetic lethality in tumor cells producing 2HG: qHTS for the HT-1080-IDH1KD cell line;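 as to activity, negative = toxicity: 0% = DMSO wells and -100% = cell-free medium wells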
Settings: HT-1080 IDH1 knockdown viability, ATP luminescence, 48 h; series mostly up to 46.1 µM; activity, negative = toxicity: at the top concentration
In short: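 HT-1080-IDH1KD cells (IDH1 knocked down), 750/well in RPMI with 5% FBS, treated with compound 48 h at 37 degrees C. Viability by CellTiter-Glo luminescence, normalised to DMSO and no-cell wells; concentration-response curves classed.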
Potency is read from the fitted curve at half-maximal effect.

Structure (SMILES) | activity, negative = toxicity | Potency
N#CCCN(C(=S)Nc1ccc(Cl)c(Cl)c1)C1CCCCC1 | -6.17% (inactive) | –
O=C(Nc1ccc(Cl)cc1)N1CCc2[nH]c3ccccc3c2C1 | -25.8% (inactive) | –
NS(=O)(=O)c1ccc(CCNS(=O)(=O)c2cccc3cccnc23)cc1 | 7.47% (inactive) | –
CNc1cncc(-c2cccc(C(=O)N3CCOCC3)c2)n1 | 7.17% (inactive) | –
O=C(C(=O)N1CCC(c2ccccc2)CC1)c1ccccc1 | 15.4% (inactive) | –
CCOc1ccc(C2C(C(=O)NC)=C(C)Nc3nc4ccccc4n32)cc1OC (stereo not drawn) | 8.97% (inactive) | –
CC(C)(C)Cc1c(C2CCCCC2)nc2ccc(Br)cn12 | -20.5% (inactive) | –
O=[N+]([O-])c1ccc(CN2CC(N3CC=CC3)CS2(=O)=O)cc1 (stereo not drawn) | 2.68% (inactive) | –
COc1cccc(-c2cc3nc(NCCOc4ccccc4Cl)n(C)c(=O)c3s2)c1 | 10.4% (inactive) | –
COc1ccc(C(CCN(Cc2ccc(OC)c(OC)c2)C(=O)CCl)c2ccccc2)cc1 (stereo not drawn) | – | 16.4 µM (active)
CC(C)(C)c1ccc(C(=O)NCC(=O)OCN2C(=O)c3ccccc3C2=O)cc1 | -15.8% (inactive) | –
Cc1ccc(Oc2ccc3c(c2)C(=O)N(c2cccc4cccnc24)C3=O)cc1 | 7.05% (inactive) | –
Oc1ccccc1-c1cc(-c2ccc(Cl)cc2)n[nH]1 | – | 16.4 µM (active)
COC(=O)[C@]12CCCCC=C1N(Cc1ccc3c(c1)OCO3)C(=O)[C@H](CC(=O)NCc1cccs1)C2 | -12.8% (inactive) | –
CC1C(=O)N(Cc2cn(Cc3ccco3)nn2)CCS(=O)(=O)N1Cc1ccc(-c2cccc(CO)c2)cc1 (stereo not drawn) | -0.032% (inactive) | –
COc1cc(OC)c2c(-c3cccc(-c4cccc(N)c4)c3)cc(=O)oc2c1 | – | 5.17 µM (active)
COC(=O)C[C@@H]1C=C[C@@H](NC(=O)c2cccnc2)[C@@H](CO)O1 | 8.29% (inactive) | –
Cc1ccc(C=O)c([B-](F)(F)F)c1 | 3.04% (inactive) | –
CCOC(=O)/C(=N\Nc1cc(Cl)ccc1Cl)N1CCN(C)CC1 | – | 20.6 µM (active)
CC(C)NC(=O)C1(C)CCCCCN1C(=O)c1ccc(-c2ccccc2)cc1 (stereo not drawn) | 11.9% (inactive) | –
CC(=O)Nc1cccc(Nc2ccc(C#N)cc2)c1 | 0.812% (inactive) | –
CC(=O)c1ccc(Nc2nc(C(N)c3ccccc3)cs2)cc1 (stereo not drawn) | -10% (inactive) | –
COc1ccc2c(c1)C(C)=CC(C)(C)N2C(=O)Nc1ccccc1 | 6.01% (inactive) | –
O=C(Nc1cccc(Cc2ccccc2)c1)Nc1ccc2nc([C@@H]3O[C@H](CO)[C@@H](O)[C@H](O)[C@H]3O)[nH]c2c1 | 27.1% (inactive) | –
CC(=O)Nc1cc(-c2cccc(CO)c2)cn2c(-c3cccc(C(F)(F)F)c3)cnc12 | 5.47% (inactive) | –
CC(C)C[C@H]1CN([C@@H](Cc2ccccc2)CN2CCC[C@@H]2CN2C(=O)C(=O)NC[C@@H]2Cc2ccc(O)cc2)C(=O)C(=O)N1CCc1ccccc1 | 3.99% (inactive) | –
O=C(Nc1ccc(Br)cn1)c1ccc([N+](=O)[O-])o1 | – | 10.3 µM (active)
CC(=NNC(N)=O)C1CC2CCC1CC2 (stereo not drawn) | 1.1% (inactive) | –
